In the library only some 10% were active in any assay of this set; here they are far more common.
GPT2 inhibitor = blocks human glutamate pyruvate transaminase 2; Q8TD30; Recombinant GPT2, coupled pyruvate oxidase/HRP Amplex Red fluorescence; Potency, µM (series often up to 57.7 µM), for the others: at the highest dose activity change, negative = inhibition, most hits filed as inhibitors; hit rate 0.25% among 100,000; AID 1671188; also: nearly all actives have a fitted effect of over 60% in size
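Fluorescence of coupled pyruvate oxidase/HRP/Amplex Red system (50uM Amplex, 30 min, dark) reports pyruvate formed by GPT2. Enzyme reaction: 10ng/uL GPT2, 2mM L-alanine, 250uM a-KG, 30 min room temperature, pH 7.5; 50uM AOA control.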
NPR1 antag = blocks ANP-stimulated signaling of human Npr1 receptor | AID 1347048 | Potency, µM (titrated, usually from 46.3 µM), for the others: top-dose activity change, negative = inhibition, usual class: inhibitors | hit rate 1.6% among 76,000 | P16066 | HEK293 hNpr1 GloSensor cGMP, ANP-stimulated luminescence; calls by dose curve; also: nearly all actives have a fitted effect of over 60% in size
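Compound pre-incubated 30 min at room temperature on GloSensor-loaded HEK293 cells stably carrying hNpr1 and the pGS-40F cGMP biosensor. Stimulation uses hNppA at 0.1 nM final; luminescence is taken at baseline and 20 min post-agonist.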
NIH3T3 tox = kills NIH 3T3 cells | NIH 3T3 viability, CellTiter-Glo ATP luminescence, 48-72 h | Potency, µM (highest dose often 96.7 µM), without a hit: at the top dose activity change, negative = cytotoxicity, usual class: inhibitors | hit rate 4.3% among 94,000; also: nearly all actives have a fitted effect of over 55% in size
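Mouse fibroblast NIH 3T3 cells, 400 per well, received compound via pintool and were incubated for 48 or 72 hr prior to CellTiter-Glo ATP luminescence measurement.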
HEK cytotox = HEK 293 cell cytotoxicity. Potency, µM (top dose mostly 115 µM), for the others: at the highest dose activity change, negative = cytotoxicity, most hits filed as inhibitors. HEK 293 viability, ATP luminescence (CellTiter-Glo), 48-72 h. hit rate 6.6% among 94,000; also: nearly all actives have a fitted effect of over 60% in size
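Viability of HEK 293 cells, plated at 250 cells/well, was judged by cellular ATP after compound treatment for 48 or 72 hr. Luminescence was imaged 10 min after CellTiter-Glo addition at room temperature.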
Luciferase inh = Photinus pyralis luciferase inhibition | hit rate 2.5% among 76,000 | Potency, µM (highest dose often 115 µM), hits mostly inhibitors | purified P. pyralis luciferase, luminescence, biochemical | AID 1347043 | P08659; also: nearly all actives have a fitted effect of over 65% in size
Target sequence (P08659 whole entry, looked up): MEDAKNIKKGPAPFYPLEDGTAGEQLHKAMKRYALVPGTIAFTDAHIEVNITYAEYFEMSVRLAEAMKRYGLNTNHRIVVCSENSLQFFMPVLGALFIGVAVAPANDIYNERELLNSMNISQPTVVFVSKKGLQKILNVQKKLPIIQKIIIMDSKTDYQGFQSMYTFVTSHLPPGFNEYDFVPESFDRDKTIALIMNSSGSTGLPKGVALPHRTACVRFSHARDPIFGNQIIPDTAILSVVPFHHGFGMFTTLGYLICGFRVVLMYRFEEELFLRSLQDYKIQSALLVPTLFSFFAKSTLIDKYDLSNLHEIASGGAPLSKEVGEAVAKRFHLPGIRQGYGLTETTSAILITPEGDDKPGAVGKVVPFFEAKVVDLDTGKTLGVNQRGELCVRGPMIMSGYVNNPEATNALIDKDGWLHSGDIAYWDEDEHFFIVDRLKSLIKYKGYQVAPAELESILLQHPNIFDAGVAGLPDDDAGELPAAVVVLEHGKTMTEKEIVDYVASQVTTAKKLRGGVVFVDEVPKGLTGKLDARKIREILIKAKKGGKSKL
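Biochemical qHTS: compound (6-point titration) added to 10uM D-luciferin plus 10uM ATP in Tris acetate pH 7.5 buffer with Mg, Tween-20 and BSA, then purified enzyme at 10nM; light output imaged.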
The depositor's hits bear a star; i = inactive; ? = inconclusive; . = not tested or not shown; ! = a repeat was not active; [ ] = dose if it differs, or a comment. Unless noted, calls follow the shape of the dose curve; as a rule, active = well fitted curve in the direction sought with a large enough effect; inconclusive = small, poorly fitted or top-dose-only effect, or another doubt; inactive = no such curve, though single readings can be large; an effect the other way counts as inactive or inconclusive. % is scaled to controls: 0 for no effect and ±100 for the full control effect; potency is read from the fitted curve at half-maximal effect.

SMILES | GPT2 inhibitor | NPR1 antag | NIH3T3 tox | HEK cytotox | Luciferase inh
COc1ccccc1C(=O)N1CCC(Cc2nc(-c3ccccc3)no2)CC1 | 1.2% | ? | ? | ? | i
O=C(CCCc1ccccc1)N1C[C@H]2CNC(=O)[C@]23CCCC[C@@H]13 | i | . | -38.4% | ? | .
O=C(Nc1cccc(Cl)c1)C1CCCCN1Cc1ccc(-c2cccs2)cc1 (centres undefined) | -3.7% | . | ? | 28.2µM* | .
CCOCCn1c(=O)[nH]c2cc(C(=O)NCCc3ccc(C)s3)ccc21 | ? | 3.9% | -24.5% | ? | 39.8µM*
CCOc1ccccc1NC(=O)Nc1cccc(-c2ccc(N3CCCC3)nn2)c1 | -14.6% | -23.6% | -25.1% | -22.1% | 6.31µM*
Cn1cc(CN2C[C@@H](CO)[C@H](NC(=O)C3CCC3)C2)c2ccccc21 | i | 1.2% | -15.3% | 1.9% | i
O=C(c1cc(-c2ccccc2)n[nH]1)N1CCc2c(nc(-c3ccccc3)[nH]c2=O)C1 | -2.7% | -5.0% | ? | ? | ?
COCC(=O)N1CC(N2C(=O)c3c(c(C)nn3-c3ccccc3)C2C2CC2)C1 (centres undefined) | . | . | 112µM* | -13.6%[172 µM] | .
COc1ccc(CN2CC3(Cc4ccccc4C(=O)N3)C2)cc1 | -4.7% | . | ? | ? | .
CC1(C(=O)NCc2ccncc2)CCCc2cnc(Nc3ccccc3F)nc21 (centres undefined) | -18.2%[88.5 µM] | 0.8%[70.6 µM] | ? | ? | i
CC(C)CCN1CCn2c(nn(-c3cccc(Cl)c3)c2=O)C1 | -10.6% | . | ? | ? | .
CC1(c2ccccc2)N(Cc2ccccc2)C(=O)OC12CCN(Cc1cccnc1)CC2 (centres undefined) | -11.7%[88.5 µM] | -11.7%[70.6 µM] | 100µM* | ? | i
O=C(CCc1c[nH]c2ccccc12)NC1CCCc2c1[nH]c1ccc(F)cc21 (centres undefined) | 0.1% | 3.5% | 39.8µM* | ? | i
COc1ccc(-c2cc(N3CCC(NC(=O)c4cccc(OC(F)(F)F)c4)C3)n[nH]2)cc1 (centres undefined) | 2.3% | -9.6% | ? | 39.8µM* | i
c1ccc(CN2CCNc3cc(-c4cccnc4)ncc3C2)cc1 | i | 3.3%[70.6 µM] | -23.4%[138 µM] | ? | i
COc1cccc(-c2cc(C(=O)O)cc(S(=O)(=O)N3CCSCC3)c2)c1 | -14.6% | 11.0% | ? | 2.6% | i
CC(C)NC(=O)c1cc(C(C)(C)C)c2cccn2n1 | 2.3%[88.5 µM] | . | -5.6%[138 µM] | -11.0%[172 µM] | .
O=C(NCc1ccccc1F)c1ccc2c(c1)CN(Cc1cccnc1Cl)CCO2 | -5.1% | . | ? | ? | .
COCCN1CCNc2cc(Nc3cccc(N(C)C)c3)ncc2C1 | i | -2.4%[70.6 µM] | ? | ? | ?
O=C1c2c(O)ccc(O)c2C(=O)c2c(NCCNCCO)ccc(NCCNCCO)c21 | 10µM*! | . | . | . | .
COC(=O)c1ccc2nc(C[C@@H]3C[C@@H](C(C)C)[C@H](CN)C=C3C)[nH]c2c1 | i | -10.2%[70.6 µM] | 63.1µM* | ? | i
COCC1CCCN(Cc2nc(-c3ccccc3Cl)oc2C)C1 (centres undefined) | i | 4.6% | -14.3% | -1.3% | i
CCn1nccc1C(=O)N1CCC(Cc2ccc(CCC(=O)NC3CC3)cc2)CC1 | -7.5% | . | ? | ? | .
COc1cccc(-c2ccc(CN3CCCC3C(=O)NCc3ccc4c(c3)OCO4)cc2)c1 (centres undefined) | 0.4% | . | ? | ? | .
Cc1nn(C)c2c1C(c1ccc(C(F)(F)F)cc1)C(C#N)=C(N)O2 (centres undefined) | 15.3µM*! | . | . | . | .
SMILES | GPT2 inhibitor | NPR1 antag | NIH3T3 tox | HEK cytotox | Luciferase inh
Cc1cccc(-c2ccccc2C(=O)N2CCCC(CO)(Cc3ccccc3F)C2)c1 (centres undefined) | ? | -9.3% | 79.4µM* | 20µM* | i
CC(=O)Nc1ccc(OCC(=O)NC(C)c2ccccc2)nc1 (centres undefined) | 1.5% | 1.0% | -13.1% | 2.8% | i
COc1cccc(CC(=O)Nc2ccc3c(N4CCCCC4)ncnc3c2)c1 | -1.9% | ? | ? | 31.6µM* | i
O=C(NCCc1ccccc1F)c1ccc2oc(-c3cccnc3)nc2c1 | i | . | ? | -19.6% | .
O=C(Nc1cc(-c2ccncc2)nn1-c1ccccc1)c1ccc(C(F)(F)F)cc1 | 1.9% | . | 31.6µM* | ? | .
O=C(NCCc1ccccc1)C1CCCCN1Cc1ccc(-c2cccs2)cc1 (centres undefined) | -10.0% | . | 44.7µM* | ? | .
O=c1[nH]c(C2CCCN(Cc3cccs3)C2)nc2ccc(F)cc12 (centres undefined) | i | -2.6% | ? | ? | i
CC(C)n1cccc1C(=O)N1CCC2(CC1)CC(c1ccccc1)CN2C (centres undefined) | ? | 0.1% | -2.7% | ? | i
Cc1ccc(-c2cccc(CN3CCCC(c4nc5ccc(F)cc5c(=O)[nH]4)C3)c2)c(C)c1 (centres undefined) | i | -5.1% | 39.8µM* | 31.6µM*! | i
O=C(Nc1cccc(C(F)(F)F)c1)N1C[C@@H](F)[C@@H](OCc2nc3ccccc3[nH]2)C1 | i | -10.4%[70.6 µM] | 100µM* | 100µM* | i
O=C(Nc1ccc(Cl)cc1)c1nc2c(o1)CCN(Cc1cnc[nH]1)CC2 | 1.6%[88.5 µM] | ? | ? | ? | 70.8µM*
COCCN[C@H]1[C@@H]2OC[C@@H](O2)[C@@H](NCc2ccc(-c3ccccc3)cc2)[C@@H]1O | 1.6%[88.5 µM] | -1.4%[70.6 µM] | ? | ? | i
O=C(O)CCn1ncc2cc(OCc3ccc(-c4cncnc4)cc3)ccc21 | ? | 3.2%[70.6 µM] | 44.7µM* | -25.6%[172 µM] | 50.1µM*
Cc1nn(-c2ccccc2)c2c1C(C(C)C)N(C1CCCN(C(=O)c3ccc(Cl)nc3)C1)C2=O (centres undefined) | . | . | ? | 39.8µM* | .
CC1=C[C@@H](CNC(=O)CC2(CC(=O)O)CCCC2)[C@H](C(C)C)C[C@H]1Cc1nc2ccc(C)cc2[nH]1 | -13.4% | -9.8% | -20.4% | -5.2% | i
CC(=O)N1CCC(N2C(=O)c3c(c(C)nn3-c3ccccc3)C2C)CC1 (centres undefined) | . | . | ? | 4.0% | .
CCN(CC1CCOCC1)C(=O)c1cc(COc2ccccc2F)[nH]n1 | -3.0% | 5.4% | -1.2% | -10.9% | i
O=C(c1nnc(CNc2ccccc2)n1-c1ccccc1)N1CCC[C@@H]1C(c1ccccc1)c1ccccc1 | i | -29.7% | ? | ? | i
CCNC(=O)c1ccc2c(c1)C1(CCN(CC3CC3)C1)CN2Cc1ccccc1 (centres undefined) | ? | -7.5%[70.6 µM] | ? | ? | i

High-throughput results from PubChem BioAssay.
